# Data taken from PubChem BioAssay (Tox21).
# “And” between values parts separate entries of the source, which are not always exact repeats. Identical values can stand only once. Records with an inconclusive call do not appear. A call without a number means that no potency is given here. Unmarked numbers belong to inactive results. The source made the active and inactive calls. Calls follow the shape of the dose curve; as a rule, active = well fitted cell-killing curve with a large enough effect in the repeat runs; inconclusive = weak or mixed curves, or effect the other way; inactive = flat fitted curve, though single readings scatter.
# Tests used:
# [1] = cAMP Responsive Elements (CRE) small molecule antagonists, cell-based qHTS assay: qHTS cell viability counter screen (AID 2060913); details: CRE-bla HEK293T viability, CellTiter-Glo luminescence, 5 h; series mostly up to 92.4 µM; also: nearly all actives have a fitted effect of over 40% in size
# Summary of the method: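 HEK293T CRE-bla, 2,000 cells/well, 18 h preincubation; cpd in DMSO + NKH477 0.25 uM final, 3 h 37 C/5% CO2; LiveBLAzer 2 h RT, then CellTiter-Glo 30 min RT, luminescence.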
# [2] = cAMP Responsive Elements (CRE) small molecule agonists, cell-based qHTS assay: qHTS cell viability counter screen (AID 2060914); details: CRE-bla HEK293T viability, CellTiter-Glo luminescence, 5 h; series mostly up to 92.4 µM;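 also: viability read after 3 h of compound exposure; nearly all actives have a fitted effect of over 50% in size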
# Summary of the method: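 Cells are seeded and incubated 18 h, treated with compounds in DMSO for 3 h, read for the bla reporter, then given CellTiter-Glo; luminescence is measured after 30 min at room temperature.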
# Potency is read from the fitted curve at half-maximal effect.
SMILES,Potency [1],Potency [2],"viability change, negative = cytotoxic [1]","activity change, negative = cytotoxicity [2]"
CCCCC(CC)CO (centres undefined),inactive,inactive,–,–
C/C=C(\C)C(=O)OC/C=C(\C)CCC=C(C)C,inactive,inactive,–,–
CC(C)=NNC(N)=S,inactive,inactive,–,–
O=C(O)CONC(=O)c1ccccc1,inactive,inactive,–,–
NC(=O)c1ncn([C@@H]2O[C@H](CO)[C@@H](O)[C@H]2O)c1O,inactive,inactive,–,–
Cn1c(=O)c2c(ncn2CC(=O)O)n(C)c1=O,inactive,inactive,–,–
OCCOCCN1CCN(C2=Nc3ccccc3Sc3ccccc32)CC1,inactive,inactive,–,–
Cc1ccc(-n2nc(C(C)(C)C)cc2NC(=O)Nc2ccc(OCCN3CCOCC3)c3ccccc23)cc1,inactive,inactive,–,–
C#C[C@]1(O)CC[C@H]2[C@@H]3CCc4cc(OC5CCCC5)ccc4[C@H]3CC[C@@]21C,inactive,inactive,–,–
OC[C@@H](O)[C@@H](O)CO,inactive,inactive,–,–
CO[C@H]1C=CO[C@@]2(C)Oc3c(C)c(O)c4c(O)c(cc(O)c4c3C2=O)NC(=O)/C(C)=C\C=C/[C@H](C)[C@H](O)[C@@H](C)[C@@H](O)[C@@H](C)[C@H](OC(C)=O)[C@@H]1C,inactive,inactive,–,–
O=C(NN1CCCC1)NS(=O)(=O)c1ccc(Cl)cc1,inactive,inactive,–,–
CCNc1nc(NC(C)(C)C)nc(OC)n1,inactive,inactive,–,–
CC[C@H]1OC(=O)[C@H](C)[C@@H](O[C@H]2C[C@@](C)(OC)[C@@H](O)[C@H](C)O2)[C@H](C)[C@@H](O[C@@H]2O[C@H](C)C[C@H](N(C)C)[C@H]2O)[C@](C)(O)C[C@@H](C)C(=O)[C@H](C)[C@@H](O)[C@]1(C)O,inactive,inactive,–,–
O=C(O)c1ccccc1Cl,inactive,inactive,–,–
Nc1nc2ccccc2n1Cc1ccc(F)cc1,inactive,inactive,–,–
C=CC1CO1 (centres undefined),inactive,inactive,–,–
O=C1O[C@H]([C@H](O)CO)C(O)=C1O,inactive,inactive,–,–
CCO[Si](CCC1CCC2OC2C1)(OCC)OCC (centres undefined),inactive,inactive,–,–
CC12CC3CC(C)(C1)CC(N)(C3)C2,inactive,inactive,–,–
CC(C)C(=O)OC(=O)C(C)C,inactive,inactive,–,–
C=CCCCCCCCCC=O,inactive,inactive,–,–
CCOc1ccc(O)cc1,inactive,inactive,–,–
O=C(O)[C@@H]1[C@H]2C[C@H]3c4[nH]c5ccccc5c4CCN3C[C@@H]2CC[C@@H]1O,inactive,inactive,–,–

SMILES,Potency [1],Potency [2],"viability change, negative = cytotoxic [1]","activity change, negative = cytotoxicity [2]"
CN(C)CCc1c[nH]c2ccc(CS(=O)(=O)N3CCCC3)cc12,inactive,inactive,–,–
CCCCCCCCOc1ccc(C(=O)c2ccccc2)c(O)c1,inactive,inactive,–,–
O=C(CCCN1CCC(O)(c2cccc(C(F)(F)F)c2)CC1)c1ccc(F)cc1,inactive,inactive,–,–
CC(S)C(=O)NCC(=O)O (centres undefined),inactive,inactive,–,–
On1ccccc1=S,9.59 µM (active),inactive,–,–
CC(=O)OC1CC(C)OC(C)O1 (centres undefined),inactive,inactive,–,–
O=C(O)C(=O)O,inactive,inactive,–,–
CCCCCCCCCCCC[N+](C)(C)CCCCCCCCCCCC,40.3 µM (active),inactive,–,–
NC(=O)NC(N)=O,inactive,inactive,–,–
O=C(O)c1cc(O)c(O)c(O)c1,inactive,inactive,–,–
CO[Si](C)(OC)c1ccccc1,inactive,inactive,–,–
Nc1ccccn1,inactive,inactive,–,–
O=C(Cl)c1c(Cl)cccc1Cl,inactive,inactive,–,–
O=C1OC2(c3ccc(O)cc3Oc3cc(O)ccc32)c2ccccc21,inactive,inactive,–,–
C[Si](C)(C)C,inactive,inactive,–,–
COc1ccc(-c2cc(C(F)F)nn2-c2ccc(S(N)(=O)=O)cc2)cc1F,inactive,inactive,–,–
C[Si](C)(C)N[Si](C)(C)C,inactive,inactive,–,–
NC(=O)COCCN1CCN(C(c2ccccc2)c2ccc(Cl)cc2)CC1 (centres undefined),inactive,inactive,–,–
CC(C)NCC(O)COc1cccc2[nH]ccc12 (centres undefined),inactive,inactive,–,–
Cc1cc(=O)oc2cc(O)cc(O)c12,inactive,inactive,–,–
NC(=O)C1(N2CCCCC2)CCN(CCCC(=O)c2ccc(F)cc2)CC1,inactive,inactive,–,–
NCC1(Cc2noc(=O)[nH]2)CCCCC1,inactive,inactive,–,–
O=C=NCCCCCCN=C=O,inactive,inactive,–,–
O=C(NS(=O)(=O)/C=C/c1ccccc1)c1ccc(F)cc1Cl,inactive,inactive,–,–

SMILES,Potency [1],Potency [2],"viability change, negative = cytotoxic [1]","activity change, negative = cytotoxicity [2]"
NC(=O)CCCCC1CCSS1 (centres undefined),inactive,inactive,–,–
CC(Cc1ccc(O)c(O)c1)C(C)Cc1ccc(O)c(O)c1 (centres undefined),inactive,inactive,–,–
CN(N=O)C(=O)N[C@@H]1[C@@H](O)[C@H](O)[C@@H](CO)O[C@@H]1O,inactive,inactive,–,–
CCCN1C=CN(C)C1,inactive,inactive,–,–
c1ccc(C[n+]2cccc3ccccc32)cc1,inactive,inactive,–,–
O=C1CCCCCCCCCCOCCCCO1,inactive,inactive,–,–
Cc1ccc(C)o1,inactive,inactive,–,–
OCCCc1cccnc1,inactive,inactive,–,–
CC(C)[C@H](N)C(=O)OCCOCn1cnc2c(=O)[nH]c(N)nc21,inactive,inactive,–,–
CC(C)(C)C(=O)O,inactive,inactive,–,–
CCCCC(CC)C(=O)OCCOCCOCCOC(=O)C(CC)CCCC (centres undefined),inactive,inactive,–,–
Nc1nc2ccccc2[nH]1,inactive,inactive,–,–
COC(=O)/C=C/C(C)=C\C=C\C(C)=C\C=C\C=C(C)\C=C\C=C(C)\C=C\C(=O)O,inactive,inactive,–,–
COc1ccc(CN(CCN(C)C)c2ccccn2)cc1,inactive,inactive,–,–
CN(C)C(=O)NC1(c2ccccc2)CCN(CC[C@@]2(c3ccc(F)c(F)c3)CN(C(=O)c3ccccc3)CCO2)CC1,inactive,inactive,–,–
Nc1ccccc1O,inactive,inactive,–,–
NCCNCCNCCNCCN,inactive,inactive,–,–
CC(C)Cc1ccc(CC(=O)O)cc1,inactive,inactive,–,–
OCC1CC=CCC1 (centres undefined),inactive,inactive,–,–
CCCCCCOC(=O)c1ccc(O)cc1,inactive,inactive,–,–
CN1CCC(Nc2ncc3ncnc(Nc4ccc(F)c(Cl)c4)c3n2)CC1,inactive,inactive,–,–
C=C[Si](C)(C)Cl,–,–,-0.015% [at 8.39 µM],-1.19% [at 8.39 µM]
Cc1ccc(S(=O)(=O)NC2CCCCC2)cc1,inactive,inactive,–,–
Cc1c(N=C=O)cccc1N=C=O,inactive,inactive,–,–

SMILES,Potency [1],Potency [2],"viability change, negative = cytotoxic [1]","activity change, negative = cytotoxicity [2]"
c1ccc(CNCCNCc2ccccc2)cc1,inactive,inactive,–,–
BrC(Br)C(Br)Br,inactive,inactive,–,–
CC(=O)SC[C@@H](Cc1ccccc1)C(=O)NCC(=O)OCc1ccccc1,inactive,inactive,–,–
Cc1c[nH]c(=O)[nH]c1=O,inactive,inactive,–,–
CC(=O)OCC(C)C,inactive,inactive,–,–
CCO[Si](CCCCl)(OCC)OCC,inactive,inactive,–,–
CN(C)CCOc1ccccc1Cc1ccccc1,inactive,inactive,–,–
Nc1cc([N+](=O)[O-])cc(Cl)c1O,inactive,inactive,–,–
FB(F)F,inactive,inactive,–,–
CCN(CCO)CCCC(C)Nc1ccnc2cc(Cl)ccc12 (centres undefined),–,–,24.8% [at 8.39 µM],-9.15% [at 8.39 µM]
COc1ccccc1OCC(O)COC(N)=O (centres undefined),inactive,inactive,–,–
COc1cc([N+](=O)[O-])ccc1N,inactive,inactive,–,–
CC(=O)Nc1c(I)cc(I)c(C(=O)O)c1I,inactive,inactive,–,–
NC(=O)c1ncn([C@@H]2O[C@H](CO)[C@@H](O)[C@H]2O)c1N,inactive,inactive,–,–
O=[N+]([O-])c1cc(Cl)c(Cl)c(Cl)c1Cl,inactive,inactive,–,–
CCCC(=O)OCCC(C)C,inactive,inactive,–,–
CCCCCCCCCCCCOCCOS(=O)(=O)O,inactive,inactive,–,–
BrCCOc1ccccc1,inactive,inactive,–,–
CC(CC(=O)O)CC(C)(C)C (centres undefined),inactive,inactive,–,–
CC1C2CC(CC2C2CCCC(O)C2)C1(C)C (centres undefined),inactive,inactive,–,–
Cc1cccc([N+](=O)[O-])c1C,inactive,inactive,–,–
C[C@@H]1CC[C@H]2C(C)(C)[C@H]3C[C@@]12CC[C@@]3(C)O,inactive,inactive,–,–
COC(=O)C(C)Oc1ccc(Oc2ncc(C(F)(F)F)cc2Cl)cc1 (centres undefined),inactive,inactive,–,–
CCc1c(C)[nH]c2c1C(=O)C(CN1CCOCC1)CC2 (centres undefined),inactive,inactive,–,–

SMILES,Potency [1],Potency [2],"viability change, negative = cytotoxic [1]","activity change, negative = cytotoxicity [2]"
O=C(Cl)c1cccc(C(=O)Cl)c1,inactive,inactive,–,–
OC(C#CCN1CCCC1)(c1ccccc1)c1ccccc1,inactive,inactive,–,–
Cc1cc(O)c(C(C)(C)C)cc1C(C)(C)C,43.3 µM (active),48.6 µM (active),–,–
O=C(O)/C=C/c1ccccc1,inactive,inactive,–,–
C/C=C(\C)C(=O)OCc1ccccc1,inactive,inactive,–,–
O=C(O)c1cccc([N+](=O)[O-])c1,inactive,inactive,–,–
COC(=O)c1ccccc1C,inactive,inactive,–,–
C[Si](C)(C)Cl,inactive,inactive,–,–
Oc1c(Cl)ccc(Cl)c1Cl,inactive,inactive,–,–
CC(=O)OC/C=C(C)/C=C/C=C(C)/C=C/C1=C(C)CCCC1(C)C,inactive,inactive,–,–
CCC(COC(=O)CCS)(COC(=O)CCS)COC(=O)CCS,inactive,inactive,–,–
CN(C)C(=S)SC(=S)N(C)C,62.7 µM (active) and 3.2 µM (active),inactive,–,–
O=C1CCCCCCCCCCC1,inactive,inactive,–,–
O=C(O)c1c(Cl)cccc1Cl,inactive,inactive,–,–
Cc1cc(NS(=O)(=O)c2ccc(N)cc2)no1,inactive,inactive,–,–
CCCc1cc(=O)[nH]c(=S)[nH]1,inactive,inactive,–,–
COC(=O)Nc1nc2ccc(C(=O)C3CC3)cc2[nH]1,inactive,inactive,–,–
CC(COCCO)OCCO (centres undefined),inactive,inactive,–,–
Nc1ccccc1S(=O)(=O)O,inactive,inactive,–,–
COCCOC[C@H](CC1(C(=O)NC2CCC(C(=O)O)CC2)CCCC1)C(=O)Oc1ccc2c(c1)CCC2 (some centres undefined),inactive,inactive,–,–
COc1ccc(O)cc1,inactive,inactive,–,–
